VP16 counter: Gal4-VP16 reporter inhibition counter-screen | Drosophila S2 Gal4-VP16 UAS-luciferase, luminescence, 20 h | Potency, µM (highest dose often 53.6 µM), hits mostly inhibitors | 310,000 compounds, 3.5% hits | AID 2546;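 also: Gal4-VP16 expression switched on by copper sulfate through the metallothionein promoter; nearly all actives have a fitted effect of over 50% in size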
RORgamma inh: blocks mouse ROR gamma transcriptional activity. P51450. Drosophila S2 Gal4-RORgamma UAS-luciferase reporter, 20 h. Potency, µM (doses to about 53.6 µM), usual class: inhibitors. 310,000 compounds, 5.4% hits. AID 2551; also: nearly all actives have a fitted effect of over 60% in size
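ROR gamma transcriptional activity was tracked as Gal4-UAS luciferase output in stably transfected Drosophila Schneider cells, with compound added 1 hr before 700 uM copper sulfate induction and a 20 hr ambient-temperature incubation.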
ALDH1A1 block: blocks purified human ALDH1A1 activity | P00352 | Purified ALDH1A1, NADH fluorescence, propionaldehyde substrate | Potency, µM (top dose mostly 75.3 µM), most hits filed as inhibitors | 220,000 compounds, 7.3% hits | AID 1030; active = well fitted inhibition curve with a large enough effect, not every such curve was filed as active; inconclusive = small, poorly fitted or top-dose-only effect, or another doubt; inactive = no such curve, though single readings can be large or run the other way
Sfp inh: Sfp phosphopantetheinyl transferase inhibition; Q9F4F7; Biochemical Sfp PPTase activity, qHTS; Potency, µM, hits mostly inhibitors; 310,000 compounds, 3.5% hits; AID 1490;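 also: the enzyme is Sfp with the accession as filed and its product quenches rhodamine fluorescence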
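After 15 min at room temperature with compound, 15 nM Sfp received 5 uM rhodamine-CoA plus 12.5 uM BHQ-2-ybbR (50 mM Hepes pH 7.6, 10 mM MgCl2). Rate came from the fluorescence difference over 30 min, ex 525/em 598 nm.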
PLK1 PBD inh: PLK1 (human) polo-box domain binding inhibition. P53350. Plk1 PBD binding of FITC phosphopeptide, fluorescence polarization. Potency, µM, usual class: inhibitors. 360,000 compounds, 2.8% hits. AID 720504; also: series mostly up to about 57 µM; nearly all actives have a fitted effect of over 65% in size
Target sequence (P53350 whole entry, looked up, the tested form may be a part): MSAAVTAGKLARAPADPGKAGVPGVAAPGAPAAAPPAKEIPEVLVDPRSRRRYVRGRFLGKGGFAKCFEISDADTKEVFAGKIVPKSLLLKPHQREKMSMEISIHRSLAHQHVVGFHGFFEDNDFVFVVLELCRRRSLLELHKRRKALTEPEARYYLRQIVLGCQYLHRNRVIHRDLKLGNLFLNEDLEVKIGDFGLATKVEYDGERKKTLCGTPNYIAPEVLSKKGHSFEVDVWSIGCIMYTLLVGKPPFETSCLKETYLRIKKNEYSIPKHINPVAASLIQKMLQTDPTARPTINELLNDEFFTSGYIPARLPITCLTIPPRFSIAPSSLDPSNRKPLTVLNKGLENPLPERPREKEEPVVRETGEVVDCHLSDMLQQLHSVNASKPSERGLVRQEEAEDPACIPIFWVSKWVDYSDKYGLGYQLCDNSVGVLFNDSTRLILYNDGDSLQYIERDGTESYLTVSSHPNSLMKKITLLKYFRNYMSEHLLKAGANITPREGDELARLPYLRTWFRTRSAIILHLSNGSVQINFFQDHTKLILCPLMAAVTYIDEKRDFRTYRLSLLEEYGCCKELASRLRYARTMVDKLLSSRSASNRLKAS
Each line names hits and unclear results; the compound was inactive in the other large screens; ! = repeats disagree. Rows were chosen to be rich in hits. Some 12% of all compounds tested hit in one or more screens of this group. Unless noted, calls follow the shape of the dose curve; as a rule, active = well fitted curve in the direction sought with a large enough effect; inconclusive = small, poorly fitted or top-dose-only effect, or another doubt; inactive = no such curve, though single readings can be large; an effect the other way counts as inactive or inconclusive.

NC(=O)CSc1nc2ccc([N+](=O)[O-])cc2[nH]1	none
COc1ccc(/C=C/C(=O)NC(=S)NNC(=O)c2ccco2)cc1	VP16 counter inconclusive, RORgamma inh 3.2µM, ALDH1A1 block inconclusive
Cc1cc(C)c2nc(N(CCN(C)C)C(=O)c3ccc4ccccc4c3)sc2c1	VP16 counter inconclusive, Sfp inh 56µM (no result: ALDH1A1 block)
Cc1cc(C=O)c(C)n1-c1cccc(C(=O)O)c1	none
CC1(C(=O)NS(=O)(=O)Cc2ccccc2C(F)(F)F)CCN1C(=O)Cc1ccccc1 (centres undefined)	none (no result: VP16 counter, RORgamma inh, ALDH1A1 block, Sfp inh)
COC(=O)CCC(=O)Nc1cccc2c(NC(=O)CCC(=O)OC)cccc12	ALDH1A1 block inconclusive
O=C(CN1C(=O)CSc2ccccc21)Nc1ccc2c(c1)OCCO2	PLK1 PBD inh 26.7µM
Cn1c(SCC(=O)N/N=C/c2cc([N+](=O)[O-])ccc2O)nnc1-c1ccccc1	none (no result: ALDH1A1 block)
Oc1cccc(-c2nc3ccccc3s2)c1	VP16 counter 10µM, RORgamma inh inconclusive
Nc1ccccc1SCc1cn2ccccc2n1	VP16 counter inconclusive, RORgamma inh inconclusive
C=CCN1C(=O)C2(c3ccccc31)C1CCCC=C1C(C#N)=C(N)C2(C#N)C#N (centres undefined)	RORgamma inh inconclusive, ALDH1A1 block 10µM
COc1ccc(-n2c(SCC(=O)N3CCCCC3C)nnc2-c2cccnc2)cc1 (centres undefined)	ALDH1A1 block 10µM, Sfp inh inconclusive
O=C(O)c1cccc(CN2C(=O)S/C(=C/c3ccccc3[N+](=O)[O-])C2=O)c1	none (no result: ALDH1A1 block)
O=C(N/N=C/c1ccccc1)c1n[nH]c2c1CCCC2	RORgamma inh inconclusive
CC(C)NC(=O)C1(C)CSCC(=O)N1Cc1ccco1 (centres undefined)	none (no result: VP16 counter, RORgamma inh, ALDH1A1 block, Sfp inh)
Cc1cccc(C)c1N1CCN(C(=O)Cn2cncn2)CC1	ALDH1A1 block 13µM, PLK1 PBD inh inconclusive
O=C(NCc1ccco1)c1nc2c(nnn2Cc2cccc(Cl)c2)c(=O)[nH]1	ALDH1A1 block 28µM
CC[C@]1(C(=O)OC)[C@H]2C(=O)N(Cc3ccccc3)C(=O)[C@H]2[C@H]2CN(C)C(=NCc3ccccc3)N21	none (no result: VP16 counter, RORgamma inh, ALDH1A1 block, Sfp inh)
COc1ccc(N2C(S)=C(C#N)C(=O)NC2c2ccc(OC)c(OC)c2)cc1 (centres undefined)	RORgamma inh 11µM, ALDH1A1 block inconclusive, Sfp inh 22µM
COc1ccccc1C(=O)Nc1ccc2oc(-c3ccc(F)cc3)nc2c1	ALDH1A1 block inconclusive, Sfp inh 50µM
CCN(CC)C(=S)SCC(=O)Nc1nc(-c2ccccc2)c(-c2ccccc2)o1	VP16 counter 8.9µM, RORgamma inh 4.5µM, ALDH1A1 block 13µM
O=C(CCc1nnc(Cc2c[nH]c3ccccc23)o1)NCCC1CCCCO1 (centres undefined)	none (no result: VP16 counter, RORgamma inh, ALDH1A1 block, Sfp inh)
O=C(Nc1ccc2c(c1)OCCO2)c1[nH]c(C(F)(F)F)nc1-c1ccccc1	none (no result: VP16 counter, RORgamma inh, ALDH1A1 block, Sfp inh)
O=c1[nH]c2c(s1)C(c1ccccc1)C1C3CCC(C3)C1S2 (centres undefined)	ALDH1A1 block 20µM, PLK1 PBD inh inconclusive
C/C=C/c1cccc(-c2nc(C(=O)N3CCCCC3)cc3c2[C@@H](CCO)N(C(=O)NC(C)C)C3)c1	none (no result: VP16 counter, RORgamma inh, ALDH1A1 block, Sfp inh)
COc1ccc(NC(=S)Nc2ccccc2OC)c(OC)c1	ALDH1A1 block 25µM, Sfp inh inconclusive
Fc1ccccc1-n1cn[nH]c1=S	none
CCCCCCCOC(=O)C[N+](C)(C)CCOC1CC2CCC1(C)C2(C)C (centres undefined)	VP16 counter 12.6µM, RORgamma inh inconclusive, Sfp inh 50.1µM
CC(C)C[C@@H](CN)NC(=O)c1nc[nH]c1C(=O)N[C@@H](Cc1ccccc1)C(=O)CNC[C@H](C)NC(=O)c1nc[nH]c1C(=O)N[C@@H](CC(C)C)C(=O)O	none (no result: VP16 counter, RORgamma inh, ALDH1A1 block, Sfp inh)
CC1=NN(C(=S)Nc2ccccc2)C(c2ccccc2)C1 (centres undefined)	VP16 counter inconclusive, RORgamma inh 13µM
CC[C@@H](CS(=O)(=O)O)[N+](=O)[O-]	none (no result: VP16 counter, RORgamma inh, Sfp inh, PLK1 PBD inh)
CC1=NN(c2ccccc2)C(=O)/C1=C\c1cc(C)n(-c2ccccc2)c1C	ALDH1A1 block inconclusive
CN(C)c1ccc(/C=[N+](\[O-])C2SC(=S)N(C)C2(C)C)cc1 (centres undefined)	ALDH1A1 block 0.45µM
O=C(CN1C(=O)NC2(CCCCC2)C1=O)N1CCN(S(=O)(=O)c2ccccc2)CC1	none

Screens deposited in PubChem by National Center for Advancing Translational Sciences (NCATS).
